Among the data in PubChem BioAssay (EPA / NIEHS) are outcome and AC50 values, retold here.

Experiment [1] is described as follows: CCTE_Shafer_MEA_acute_interburst_interval_mean: CCTE's Neural Acute Assay for Mean Interburst Interval, Shafer Lab (AID 2284016).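 Also: percent change of mean interburst interval versus each well's own pre-dose baseline; curves fitted for decrease in interburst interval relative to DMSO.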 The method, boiled down: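 Primary rat cortical neurons on 16-electrode MEA wells were recorded 40 min at baseline on DIV 13 or 15, then 40 min after compound (0.03-40 uM), at 37 C. Value is percent change in mean interburst interval per well, DMSO as negative control.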

A short description of experiment [2]: CCTE_Shafer_MEA_acute_burst_percentage_std: CCTE's Neural Acute Assay for Standard Deviation of Burst Percentage, Shafer Lab (AID 2284018).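 Also: fitted in the negative direction so actives lower burst percentage SD.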 The method, boiled down: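 Value is percent change from baseline in the across-electrode SD of spikes-in-bursts percentage, wells with >/= 10 active electrodes. Acute 40-min exposure to 0.03-40 uM on DIV 13 or 15 rat cortical cultures, recorded at 37 C after 40-min baseline.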

Experiment [3] in a line: CCTE_Shafer_MEA_acute_per_network_burst_spike_number_mean: CCTE's Neural Acute Assay for Average Number of Spikes in a Network Burst, Shafer Lab (AID 2284019).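 As to AC50: curve fitted for loss of signal so actives reduce spikes per network burst.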 The method, boiled down: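 Percent change from baseline in mean spikes per network burst, spikes detected at 8x rms noise. Each compound at 0.03-40 uM in at least three wells of rat cortical cultures, recorded 40 min before and 40 min during exposure.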

Experiment [4] can be described thus: CCTE_Shafer_MEA_acute_per_network_burst_spike_number_std: CCTE's Neural Acute Assay for Standard Deviation of Number of Spikes in a Network Burst, Shafer Lab (AID 2284020).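 Also: fitted for decrease in spike-number SD versus DMSO so actives lower it.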 A digest of the protocol:
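Endpoint: percent change from 40 min baseline in standard deviation of spikes per network burst, after 40 min compound exposure (0.03-40 uM, 37 C). Cortical rat neurons on MEA at DIV 13 or 15; spikes detected at 8x rms noise, 300-5000 Hz band-pass.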

A short description of experiment [5]: CCTE_Shafer_MEA_acute_network_burst_percentage: CCTE's Neural Acute Assay for Percentage of Network Bursts, Shafer Lab (AID 2284022).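 Also: curves fitted for loss so actives lower network burst percentage.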 A digest of the protocol: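 Network burst percentage (spikes in network bursts divided by total spikes) recorded at 37 C over 40 min baseline and 40 min after compound, 0.03-40 uM, in rat cortical cultures at DIV 13 or 15. Analysed as percent change from baseline versus DMSO.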

Experiment [6] can be described thus: CCTE_Shafer_MEA_acute_cross_correlation_area: CCTE's Neural Acute Assay for Area of Cross Correlation, Shafer Lab (AID 2284024).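 Also: area under pooled inter-electrode spike cross-correlation near zero lag as percent change from own baseline; curves fitted for loss of cross-correlation area so actives lower synchrony.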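 As to outcome: rat primary cortical neuron networks on 48-well MEA at DIV 13 or 15 with 40 min exposure.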 A digest of the protocol:
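Percent change in well-wide cross-correlation area (window around zero lag) between 40 min baseline and 40 min post-compound recordings, 37 C; rat cortical cultures on MEA at DIV 13 or 15, dosed 0.03-40 uM, wells needing >/= 10 active electrodes.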

The nature of experiment [7]: CCTE_Shafer_MEA_acute_synchrony_index: CCTE's Neural Acute Assay for Synchrony, Shafer Lab (AID 2284027).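 Also: network synchrony index of spontaneous spiking in primary rat cortical neurons on MEAs; fitted for loss of signal so actives lower synchrony relative to DMSO.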 A digest of the protocol:
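Acute exposure of rat primary cortical neurons (DIV 13 or 15) at 0.03-40 uM. Synchrony index, 40 min before vs after, as % change relative to DMSO control.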

Experiment [8] has as its target Estrogen receptor (Homo sapiens) (UniProt P03372). Briefly: CCTE_Deisenroth_AIME_384WELL_LUC_Active: CCTE's 384-well Estrogen Receptor Transactivation Assay with AIME metabolic competence (ERTA luciferase; metabolism positive), Deisenroth Lab (AID 2284030; active = hit-call score of the fitted dose curve at least 0.9, where 1 is the maximum). A digest of the protocol: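 VM7Luc4E2 breast cells were given, for 24 hours, medium pre-incubated for 2 hours with parent chemical (0.002-200 uM, 10 concentrations) and alginate-encapsulated phenobarbital/beta-naphthoflavone-induced rat hepatic S9. Luciferase gain of signal was fitted against 17beta-estradiol; n=4 or more.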

Experiment [9] in a line: CCTE_Shafer_MEA_dev_per_burst_spike_percent: CCTE's Neural Network Formation Assay for Percent of Spikes in a Burst, Shafer Lab (AID 2284032).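 As to AC50: fitted as a decrease in burst spike percentage below DMSO baseline.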 A digest of the protocol: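 Value is trapezoidal AUC over recordings on days 5, 7, 9 and 12 of the well-mean fraction of spikes falling in single-electrode bursts; rat cortical cultures exposed continuously from plating, treatment renewed DIV 5 and 9, fitted downward against DMSO.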

Experiment [10] in a line: CCTE_Deisenroth_AIME_384WELL_CTox_Active: Cytotoxicity Assessment (CTOX) in CCTE's 384-well Estrogen Receptor Transactivation Assay with AIME metabolic competence (metabolism positive), Deisenroth Lab (AID 2284037; active = hit-call score of the fitted dose curve at least 0.9, where 1 is the maximum;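 also: chemicals first conditioned 2 h by alginate-bound induced rat liver S9 before cells; activity means signal loss indicating cell death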). The method, boiled down:
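Cytotoxicity in VM7Luc4E2 breast cells, 24 hour, measured as protease-substrate fluorescence loss, after 2-hour metabolic conditioning with induced rat hepatic S9 in alginate microspheres. Concentrations 0.002 - 200 uM, 10 points, bidirectional fitting.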

Experiment [11] can be described thus: CCTE_Deisenroth_AIME_384WELL_CTox_Inactive: Cytotoxicity Assessment (CTOX) in CCTE's 384-well Estrogen Receptor Transactivation Assay without AIME metabolic competence (metabolism negative), Deisenroth Lab (AID 2284039; active = hit-call score of the fitted dose curve at least 0.9, where 1 is the maximum;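 also: cell viability via live-cell protease substrate cleaved to fluorescent probe; loss of fluorescence signal means loss of viability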). A digest of the protocol: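 VM7Luc4E2 human breast cells received conditioned medium from a 2 h incubation of chemical with alginate-water microspheres (no S9), then were exposed 24 h. Viability was read as protease-substrate cleavage to a fluorescent probe; loss of signal was fitted bidirectionally over 0.002–200 uM.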

The target of experiment [12] is Estrogen receptor (Homo sapiens) (UniProt P03372). Briefly: CCTE_Deisenroth_AIME_384WELL_LUC_Shift: CCTE's 384-well Estrogen Receptor Transactivation Assay with AIME metabolic competence data shift (ERTA luciferase; difference in metabolism positive and negative), Deisenroth Lab (AID 2284041).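 Also: shift is response with S9 minus without S9 so positive means metabolism raised ER signal.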 The method, boiled down: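 Test chemicals (0.002–200 uM, 10-point) were pre-incubated 2 h with alginate microspheres containing phenobarbital/beta-naphthoflavone-induced male Sprague Dawley rat liver S9 or water, then medium was transferred to VM7Luc4E2 cells for 24 h luciferase readout; shift = S9-positive minus S9-negative normalized response.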
Sequence of Estrogen receptor (Homo sapiens) (P03372 whole entry, looked up): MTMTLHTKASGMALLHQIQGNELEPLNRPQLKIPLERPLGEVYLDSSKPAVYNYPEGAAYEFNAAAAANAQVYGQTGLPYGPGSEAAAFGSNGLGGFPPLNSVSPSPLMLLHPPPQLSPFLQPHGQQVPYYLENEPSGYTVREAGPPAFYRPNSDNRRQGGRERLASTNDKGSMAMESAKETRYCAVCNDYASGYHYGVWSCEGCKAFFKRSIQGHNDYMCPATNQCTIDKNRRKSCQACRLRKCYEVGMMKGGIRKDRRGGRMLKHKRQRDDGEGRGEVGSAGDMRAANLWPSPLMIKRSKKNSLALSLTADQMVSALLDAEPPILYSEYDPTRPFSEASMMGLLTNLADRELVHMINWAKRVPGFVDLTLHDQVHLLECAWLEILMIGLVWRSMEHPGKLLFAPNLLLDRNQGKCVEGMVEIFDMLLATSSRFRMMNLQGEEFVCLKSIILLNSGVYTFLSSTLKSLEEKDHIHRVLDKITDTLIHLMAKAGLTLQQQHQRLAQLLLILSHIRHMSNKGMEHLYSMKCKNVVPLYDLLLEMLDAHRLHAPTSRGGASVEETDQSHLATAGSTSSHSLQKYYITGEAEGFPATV

Experiment [13] in a line: CCTE_Shafer_MEA_dev_burst_rate: CCTE's Neural Network Formation Assay for Burst Rate, Shafer Lab (AID 2284042).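 As to AC50: potency for loss of burst rate below DMSO control.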 A digest of the protocol:
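Rat primary cortical cultures on PEI/laminin MEA; compound from plating, re-dosed at DIV 5, 9 media change. Single-electrode bursts/recording length, well mean of active electrodes; AUC over DIV 5–12 recordings; loss-of-signal vs DMSO.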

Experiment [14] in a line: CCTE_Shafer_MEA_dev_bursting_electrodes_number: CCTE's Neural Network Formation Assay for Number of Bursting Electrodes, Shafer Lab (AID 2284043; active = hit-call score of the fitted dose curve at least 0.9, where 1 is the maximum;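 as to AC50: potency is for loss of bursting electrodes relative to DMSO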). The method, boiled down:
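Number of electrodes reaching ≥1 burst every 2 min was recorded at DIV 5, 7, 9 and 12 and collapsed as trapezoidal area under the curve. Cultures were rat cortical neurons on MEA plates, dosed continuously from plating with medium and treatment refreshed on DIV 5 and 9.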

The nature of experiment [15]: CCTE_Shafer_MEA_dev_per_burst_interspike_interval: CCTE's Neural Network Formation Assay for Burst Interspike Interval, Shafer Lab (AID 2284044).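 As to AC50: potency for a decrease of within-burst interspike interval below DMSO level.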 The method, boiled down: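 Mean interspike interval within single-electrode bursts, averaged over bursting electrodes, from rat cortical cultures on MEA plates recorded on days 5, 7, 9 and 12. Continuous compound exposure from plating; trapezoidal AUC fitted downward relative to DMSO.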

Experiment [16] in a line: CCTE_Shafer_MEA_dev_burst_duration_mean: CCTE's Neural Network Formation Assay for Mean Burst Duration, Shafer Lab (AID 2284045). The method, boiled down: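 Mean single-electrode burst duration (first to last spike), averaged over bursting electrodes per well, then integrated as area-under-curve across recordings at days 5, 7, 9 and 12. Rat cortical cultures on MEAs, compound present from plating, refreshed at feeds.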

The nature of experiment [17]: CCTE_Shafer_MEA_dev_interburst_interval_mean: CCTE's Neural Network Formation Assay for Mean Interburst Interval, Shafer Lab (AID 2284046).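 Also: well-mean interburst interval of bursting electrodes as AUC over four recording days; curve fitted for decrease in interburst interval relative to DMSO.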 The method, boiled down: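 Rat cortical neurons, 1.5 x 10^5 cells/well, 48-well MEA; compound from day 0 through DIV 12, media and treatment renewed DIV 5/9. Recordings DIV 5, 7, 9, 12; well-mean interburst interval → trapezoidal AUC, loss direction vs DMSO.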

A short description of experiment [18]: CCTE_Shafer_MEA_dev_inter_network_spike_interval_mean: CCTE's Neural Network Formation Assay for Mean Inter-network Spike Interval, Shafer Lab (AID 2284047). A digest of the protocol:
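Primary rat cortical neurons on PEI-coated 48-well MEAs (16 electrodes/well) were exposed from plating day 0 to DIV 12, with dosing renewed at DIV 5 and 9. Recordings at DIV 5, 7, 9, 12 were collapsed by trapezoidal AUC, loss-of-signal fit vs DMSO.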

Experiment [19] in a line: CCTE_Shafer_MEA_dev_network_spike_number: CCTE's Neural Network Formation Assay for Number of Network Spikes, Shafer Lab (AID 2284048).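 Also: synchronized bursts across electrodes counted on days 5 7 9 12 and integrated as AUC.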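 As to AC50: fit as a loss of signal meaning fewer network spikes than DMSO.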 The method, boiled down: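 Number of network spikes (coordinated firing across electrodes) recorded on days 5, 7, 9 and 12 and summarised as area under the curve. Rat cortical cultures on MEA, continuous compound exposure with full medium/treatment exchange at DIV 5 and 9.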

The nature of experiment [20]: CCTE_Shafer_MEA_dev_network_spike_peak: CCTE's Neural Network Formation Assay for Mean Number of Electrodes in Network Spike, Shafer Lab (AID 2284049).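 As to AC50: fitted for loss of signal meaning fewer electrodes in network spikes than DMSO.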 The method, boiled down:
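Rat cortical primary culture, 1.5 x 10^5 cells/well, 48-well MEA (16 electrodes/well). Dosing day 0 through DIV 12, full media/compound exchange DIV 5, 9. AxIS adaptive spike detection; AUC over days 5/7/9/12; loss-of-signal vs DMSO.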

Where “and” joins values, the source holds several entries; their conditions need not be identical. Identical values can stand only once. Results filed as inconclusive are left out. The source holds several records for some structures; these can differ, active in one and inactive in another. Calls of active or inactive are those of the source. The calls were made as follows, unless noted: active = hit-call score of the fitted dose curve at least 0.9, where 1 is the maximum; inactive = score below 0.9.

The AC50 is the midpoint of the concentration-response curve, whichever way the signal moves.

Take `O=S1OCC2C(CO1)C1(Cl)C(Cl)=C(Cl)C2(Cl)C1(Cl)Cl` (centres undefined): the molecule was classed as inactive in experiment [1], in [2], in experiment [4], in experiment [5], in [6] and in experiment [7]. Besides, the call in [10], in experiment [11], in [12], in experiment [15], in experiment [16] and in experiment [17] was inactive. The molecule was classed as inactive in [18]. For the same molecule, the concentration at half-maximal activity (AC50) in [2] was 0.102 µM (active); in experiment [3], 230 nM (active) and 56 nM (active); in [4], 0.348 µM (active); in experiment [5], 24.4 µM (active); in [6], 0.0502 µM (active); in [7] it was 23.7 µM (active). For the same molecule, the AC50 in [8] was 13.8 µM (active); in [9], 8.83 µM (active); in experiment [13] it was 8.87 µM (active); in experiment [14] it was 8.62 µM (active); in experiment [19], 5.95 µM (active); in experiment [20] it was 8.02 µM (active).
In the case of `CNC(=O)Oc1cccc(N=CN(C)C)c1`, the result in experiment [8], in experiment [10], in experiment [11] and in experiment [12] was inactive.
For `CCC(C)Nc1c([N+](=O)[O-])cc(C(C)(C)C)cc1[N+](=O)[O-]` (centres undefined), the result in [1], in experiment [3], in experiment [4], in experiment [5], in experiment [6] and in [7] was inactive. In addition, the molecule was called inactive in [10] and in experiment [11]. Further, the results for the half-maximal activity concentration (AC50) in experiment [2], in [8] and in [12] were 0.935 µM (active), 11.1 µM (active) and 8.77 µM (active), respectively.
As for `CC(C)OC(=O)Nc1cccc(Cl)c1`, the molecule was called inactive in experiment [1], in experiment [2], in [3] and in experiment [6]. Further, the AC50 in [4] was 25.2 µM (active); in experiment [5], 20 µM (active); in experiment [7], 20 µM (active).
Consider `CC(C)N(C(=O)COc1nnc(C(F)(F)F)s1)c1ccc(F)cc1`, for which the AC50 was 31.9 µM (active) in experiment [1]; 3.55 µM (active) in [2]; 1.32 µM (active) in experiment [4]; 5 µM (active) in experiment [5]; 15 µM (active) in [7]; 24.5 µM (active) in experiment [14]. The AC50 in [20] was 23.3 µM (active). Further, the call in experiment [1], in [2], in [3], in experiment [4], in experiment [5] and in experiment [6] was inactive. Further, the call in experiment [7], in experiment [8], in experiment [9], in experiment [11], in [12] and in experiment [13] was inactive. The call in experiment [14], in [15], in experiment [16], in experiment [17], in [18] and in experiment [19] was inactive. Also, in [20], the result was inactive.
As for `Cc1[nH]c(=O)n(C(C)(C)C)c(=O)c1Cl`, the outcome in experiment [8], in experiment [10] and in [11] was inactive. Also, the AC50 in experiment [12] is 66.1 µM (active).
In the case of `Oc1cc(Cl)ccc1Oc1ccc(Cl)cc1Cl`, the AC50 is 1.2 µM (active) in experiment [1]; 5 µM (active) in experiment [5]; 5 µM (active) in experiment [7]; 10.2 µM (active) in experiment [9]; 8.47 µM (active) in experiment [13]; 9.29 µM (active) in experiment [14]. Further, the AC50 in experiment [15] was 16 µM (active); in experiment [17], 15.6 µM (active); in [20], 9.85 µM (active). In addition, the call in [2], in [3], in experiment [4], in experiment [6], in [11] and in experiment [16] was inactive. Moreover, the molecule was classed as inactive in [18] and in experiment [19].
